Compounds with a hit are over-represented: about 9.6% of the library has one in this group of screens.
Lmaj promast: Leishmania major promastigote growth inhibition, primary screen; 9% of 200,000 active; Leishmania major promastigotes, resazurin fluorescence viability; inhibition, % at 10 µM; in the data active = inhibition above about 50%;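 also: promastigotes grown with compound for 44 hours at 28 °C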
HCT116 PTEN-null: growth suppression of PTEN-null HCT116, primary screen, cell-based, CellTiter-Glo; HCT116 PTEN-null viability, 60 h; active compounds read low; viability, % at 10 µM; 1.2% of 140,000 active; AID 827, 2007;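 active = viability at or below a set limit, 4 SD under the median of all tested compounds, cut at about 3.7% in these data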;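 also: PTEN knockout HCT116 line with beta catenin targeted HCT116 as companion control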
INS promoter inh: inhibitors of insulin promoter-driven GFP, primary screen, imaging, TRM-6 cells (human fetal islet line), eGFP reporter, cell count | 0.9% of 130,000 active | inhibition, % at 2 µM | reporter expression induced with tamoxifen;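 active = inhibition above the mean plus 3 SD, with well images judged a real hit on visual review, cut at about 60% in these data, passing the limit was not always enough; inconclusive = inhibition over the cutoff but images rejected on review; inactive = inhibition not above the cutoff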
Autophagy HCS: autophagy modulators in MEF cells, primary screen, imaging, high-content, MEF GFP-LC3; MEF GFP-LC3 puncta imaging; test concentration mostly 10 µM; calls only at 10 µM (by protocol); 0.98% of 190,000 active; AID 463193, 2010;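 active = percentage of spot-positive cells more than 3 SD above its plate mean, without a fluorescence outlier flag or 80% toxicity; inconclusive = no clear call, values can overlap the other calls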;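 also: spot-positive cell cutoff set from DMSO-treated cells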
bCat KO growth: primary screen for growth suppressors in beta-catenin knockout HCT116 cells (colon tumor, human); HCT116 beta-catenin knockout viability, CellTiter-Glo, 60 h; active compounds read low; viability, % at 10 µM; 1.5% of 140,000 active;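 active = viability at or under a set limit, the compound median less 4 SD, cut at about 6% in these data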;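 also: 0% = Hyamine 1622 control at 20 µM and 100% = untreated cell control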
Insulin prom up: insulin promoter activators in MIN6 cells, imaging, high-content screening, mouse beta cells. MIN6 insulin promoter-GFP reporter; active compounds read high. z-score at 5 µM. 0.3% of 190,000 active;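 active = z-score above 3 at 5 µM with at least 500 cells counted in the well; inconclusive = wells under 500 cells, flagged as cytotoxic or low count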
The depositor's hits bear a star; i = inactive; u = inconclusive; x = no result shown; + = active, no number.

SMILES | Lmaj promast | HCT116 PTEN-null | INS promoter inh | Autophagy HCS | bCat KO growth | Insulin prom up
CCc1nnc(NC(=O)C2Cc3ccccc3CN2S(=O)(=O)c2ccc(C)cc2)s1 (stereo unspecified) | 39 | 72 | -103 | i | 65 | -0.22
O=C(Nc1cccc(NC(=O)c2ncn[nH]2)c1)c1cccc(Cl)c1 | 100* | x | 23 | i | x | -0.63
Cc1sc2nc(CSc3ccccc3)nc(N3CCN(C)CC3)c2c1C | 98* | 62 | 23 | i | 59 | -0.65
CC(C)NC(=O)c1onc(CSc2ccccn2)c1C(=O)NC(C)C | x | x | x | x | x | -0.32
CCOc1ccc(NC(=O)CC2C(=O)N(c3ccc(OC)cc3)C(=S)N2Cc2ccccn2)cc1 (stereo unspecified) | 80* | x | x | i | x | -0.8
S=C(Nc1ccccc1)Nc1ccc(OCc2ccc(Cl)cc2Cl)cc1 | 18 | 78 | 41 | i | 86 | -0.47
CCN(CC)C(=O)c1sc(N)c(C#N)c1C | -2 | 104 | 64 | i | 99 | 0.27
O=C(CSc1ccc(Cl)cc1Cl)N1CCC(c2nc3ccccc3s2)CC1 | 1 | 88 | -34 | i | 98 | x
Cc1cccc2c(=O)cc(C)n(Cc3ccccc3)c12 | 59* | 92 | -19 | i | 86 | -0.69
COc1ccc(NC(=O)/C(Cl)=C(/Cl)S(=O)(=O)Cc2ccc(C)cc2)cn1 | 22 | 2.0* | -223 | i | 3.1* | -2.3
C(=N\Nc1nc2ccccc2[nH]1)/c1cccs1 | 98* | 89 | 3 | i | 94 | -0.34
Oc1ccccc1N1CCN(CC(O)COCc2ccccc2Cl)CC1 (stereo unspecified) | 85* | x | -29 | i | x | -0.42
O=C(N/N=C/c1ccc(-c2cccc([N+](=O)[O-])c2)o1)c1ccc([N+](=O)[O-])cc1 | 64* | x | x | i | x | -0.59
CC(=O)c1sc2nc(-c3cccs3)ccc2c1N | -8 | 87 | -25 | i | 89 | 0.14
Cc1cc(=O)c2cccc(Br)c2[nH]1 | 2 | 102 | 24 | i | 88 | 0.15
O=[N+]([O-])c1ccc(N/N=C/c2ccccc2)c(F)c1 | -8 | 89 | x | i | 87 | x
Cn1nnnc1SCC(=O)Nc1cc(C(F)(F)F)ccc1N1CCOCC1 | 2 | x | x | i | x | -1.5
COc1ccc(C[C@H]2CN3C(=NC[C@@H]3Cc3ccccc3)N2CCNC(=O)c2ccc(C)c(Br)c2)cc1 | 95* | x | x | + | x | -0.19
CCC(=O)NC(=S)Nc1ccc(NC(=O)c2cccc([N+](=O)[O-])c2C)cc1 | 58* | 97 | 0 | i | 91 | -0.32
O=C1CSC(c2nn(-c3ccccc3)cc2-c2cc3ccccc3oc2=O)N1Cc1ccco1 (stereo unspecified) | 52* | 53 | -18 | i | 59 | -0.64
CSCCC(NC(N)=O)C(=O)Nc1cccc(S(=O)(=O)N2CCOCC2)c1 (stereo unspecified) | -7 | x | x | i | x | -0.3
Cc1cccc(Nc2nc(-c3cccs3)cs2)n1 | 57* | 52 | -300 | i | 51 | x
CC1CCN(S(=O)(=O)c2ccc(S(=O)(=O)N3CCCN(Cc4ccccc4)C3)cc2)CC1 | 86* | x | -350 | i | x | x
CCN(CC(=O)Nc1ccc2c(c1)OCCO2)C(=O)c1cccc(S(=O)(=O)N2CCOCC2)c1 | -9 | 99 | 3 | i | 83 | -0.02
Cc1cccc(Nc2nc(N)nc(CN3CCC(C)CC3)n2)c1C | 9 | 88 | 100* | i | 80 | 0.86
Cc1ccc(C(=O)C[n+]2cccc(C(N)=O)c2)cc1 | x | x | x | x | x | -0.71
O=C1NCCN(Cc2ccc(F)cc2)C1CC(=O)N1CC=C(c2ccccc2)CC1 (stereo unspecified) | x | x | x | x | x | 0.46
CCn1c(SC)nnc1-c1sc2cc(Cl)ccc2c1Cl | 87* | 83 | -290 | i | 77 | 0.31
CN(Cc1ccccc1)C(=O)c1ccc([N+](=O)[O-])o1 | 86* | 35 | x | i | 48 | x
